In ChEMBL document CHEMBL1157539, “Thousands of chemical starting points for antimalarial lead identification” (Nature, 2010) one finds Inhibition data, which are given here for 40 compounds.

For the first assay, the system named is Plasmodium falciparum. The experiment in a line: GSK_TCMDC: Inhibition of Plasmodium falciparum 3D7 in whole red blood cells, using parasite LDH activity as an index of growth. Test compounds present at 2uM. The format is functional.
As usually defined, the Inhibition is how much of the control response was suppressed. A high value points to a strong effect. In turn, `CC(=O)Nc1cccc(C(=O)Nc2nc3ccc(-c4cc(=O)[nH]c(Nc5ccccc5Cl)n4)cc3[nH]2)c1` gave an Inhibition of 99%.

Turning to `O=C(Nc1cccc(CN2CCCN(Cc3cccnc3)CC2)c1)c1ccc(Cl)c(Cl)c1.O=C(O)C(F)(F)F`, the Inhibition worked out at 84%.

Regarding `CCCC(=O)c1cnc2cc(O)ccc2c1Nc1ccccc1C`, the Inhibition came out at 99%.

`O=C(NC1CC1)c1ccc(N2CCCC(COc3ccc4c(c3)CCCC4)C2)nc1` (stereo not given) came in with an Inhibition of 85%.

For `COc1ccc(C(=O)C2CC2CN(C)CC(O)c2cc(C)c(OC)cc2C)cc1.O=C(O)C(F)(F)F` (stereo not given), the Inhibition turned out to be 90%.

`OC(CNCc1ccccc1Oc1ccccc1)c1cccc(C(F)(F)F)c1` (stereo not given) showed an Inhibition of 100%.

As for `Cl.Clc1ccc(-n2cnc3c(Nc4ccc(Oc5ccccc5)cc4)ncnc32)cc1Cl`, the Inhibition was found to be 99%.

For the compound `Cl.N#Cc1ccc2c(c1)CCN(CCC1CCC(NC(=O)/C=C/c3ccc4ccccc4c3)CC1)CC2` (stereo not given), the Inhibition is given as 97%.

Turning to `Cc1nc2c(=O)sc3ccccc3c2n1Cc1ccccc1`, the Inhibition came out at 95%.

As for `Cc1cccc2nc(-c3cccc(-c4cccc(NC(=O)CC5NC(=O)c6ccccc65)c4)c3)[nH]c12` (stereo not given), the Inhibition is reported as 92%.

Compound `Cc1cc(-c2nc3ccc(CN4CCN(C)CC4)cc3[nH]2)nn1Cc1cc(Cl)ccc1OCc1ccccc1.Cl` returned an Inhibition of 100%.

In turn, `Cc1c(CC(=O)N(C)C2CCN(CCCCCNC(=O)/C=C/c3ccc(Cl)c(Cl)c3)CC2)sc2ccc(Cl)cc12` came in with an Inhibition of 95%.

`COc1cc2c(Nc3ccc(Br)cc3F)ncnc2cc1OCC1CCN(C)CC1.Cl` returned an Inhibition of 97%.

Take `Fc1ccc2c(NN=Cc3ccccc3F)ccnc2c1`: the Inhibition came out at 100%.

Take `Cl.O=C(N[C@@H](Cc1ccccc1)[C@H](O)CNC1CCCc2ccccc21)c1cc(C2CCCC2)cc(N2CCCC2=O)c1` (stereo not given in full): the Inhibition is on record as 97%.

`O=C(Nc1ccc(F)cc1)NC1CCN(c2ccnc3ccccc23)C1.O=C(O)C(F)(F)F` (stereo not given) had an Inhibition of 92%.

Consider `CCOc1ccc2c(c1)N(C(=O)C=Cc1ccccc1)C(C)(C)c1ssc(=S)c1-2`, for which the Inhibition stood at 83%.

`CCOc1ccc(N(CC)S(=O)(=O)c2cc(Br)cc3c2N(C(=O)C2CC2)CC3)cc1` had an Inhibition of 99%.

`CC(=O)N(C)C1CCN(Cc2ccc(-c3ccc(-c4nc5cc(F)ccc5[nH]4)s3)cc2)C1.O=C(O)C(F)(F)F` (stereo not given) displayed an Inhibition of 98%.

Take `O=c1cc(NCCCNCc2ccccc2-c2ccccc2)[nH]c2ccccc12`: the Inhibition worked out at 88%.

Regarding `O=C(O)C(F)(F)F.Oc1ccc(CCNc2nc(NCCCOc3cccc(CN4CCCCC4)c3Cl)nc(N3CCNCC3)n2)cc1`, the Inhibition came out at 100%.

For `N#Cc1c(N)nc(SCC(=O)Nc2cc(C(F)(F)F)ccc2Cl)c(C#N)c1-c1cccs1`, the Inhibition was 90%.

In turn, `Cl.N#CCc1ccc(Nc2nccc(Nc3ccc(Oc4ccccc4)cc3)n2)cc1` showed an Inhibition of 98%.

Compound `COc1c(C2CCN(CCCCNC(=O)c3ccc(-c4ccc(Cl)cc4)c(O)c3)CC2)ccc2c1CCCC2` returned an Inhibition of 100%.

Regarding `Cl.N=C(N)NN=Cc1ccc2c(c1)Cc1ccccc1-2`, the Inhibition was 100%.

`CN(C)c1ccc(NC2=NC(N)=NC(C)(C)N2)cc1` came in with an Inhibition of 95%.

With `Cc1cc(-c2ccc(Cl)cc2)c2c(N)c(C(=O)Nc3ccc(F)cc3)sc2n1`, the Inhibition is recorded as 97%.

As to `CC(C)(C)c1cc(C(=O)N2CCN(c3nccnc3C#N)CC2)n(Cc2ccccc2)n1`, the Inhibition is reported as 100%.

`CCNc1cc(C(=O)N[C@@H](Cc2ccccc2)[C@H](O)CN[C@H]2CCc3ccccc32)cc(N2CCCC2=O)c1`: the Inhibition amounted to 98%.

As for `COc1cc2ccccc2cc1CCNCCCCNCCc1cc2ccccc2cc1OC.CS(=O)(=O)O`, the Inhibition worked out at 99%.

`Cc1noc(C)c1-c1cccc(CNCc2cccc(-c3cccc(-c4nc5cc(C(F)(F)F)ccc5[nH]4)c3)c2)c1.O=C(O)C(F)(F)F` gave an Inhibition of 100%.

`c1ccc(Oc2ccc(Nc3ccnc4cc(-c5csc(CNCCN6CCOCC6)n5)ccc34)cc2)cc1` returned an Inhibition of 100%.

As to `Fc1cccc(Nc2nc(NCc3ccc4ccsc4c3)nc(Nc3cccc(F)c3)n2)c1`, the Inhibition was determined as 94%.

`CC(C)CCNC(=N)Nc1ccc(OCCCOc2ccc(NC(=N)NCCC(C)C)cc2)cc1` had an Inhibition of 100%.

As for `O=C(/C=C/c1ccc(Cl)c(Cl)c1)NCCCCCN1CC[C@H](NC(=O)c2sc3ccccc3c2Cl)C1`, the Inhibition is 97%.

In the case of `CO/C(=C\C=C\c1cc2cc(Cl)c(Cl)cc2[nH]1)C(=O)NCCCN1CCN(c2cccc(CCCO)c2)CC1`, the Inhibition worked out at 90%.

For `O=C(Nc1ccc(Cl)cc1Cl)N[C@H]1CCN(CCCCCNC(=O)C2CC2c2ccc(Cl)c(Cl)c2)C1` (stereo not given in full), the Inhibition stood at 94%.

Compound `N#CN1CC[C@@H](OC(=O)N[C@@H]2C[C@H]2c2ccccc2)C1` gave an Inhibition of 84%.

`CCCCCCN1CCN(Cc2cccc(NC(=O)c3cc4ccccc4o3)c2)CC1.O=C(O)C(F)(F)F` showed an Inhibition of 93%.

As to `COc1cc(NC(=O)/C=C/c2cccc3cc[nH]c23)ccc1OCCN(C(C)C)C(C)C.Cl`, the Inhibition turned out to be 99%.

Another assay relates to Plasmodium falciparum. Briefly: GSK_TCMDC: Inhibition of Plasmodium falciparum Dd2 in whole red blood cells, using parasite LDH activity as an index of growth. Test compounds present at 2uM. The format is functional.
Compound `CC(=O)Nc1cccc(C(=O)Nc2nc3ccc(-c4cc(=O)[nH]c(Nc5ccccc5Cl)n4)cc3[nH]2)c1` returned an Inhibition of 62%.

For `O=C(Nc1cccc(CN2CCCN(Cc3cccnc3)CC2)c1)c1ccc(Cl)c(Cl)c1.O=C(O)C(F)(F)F`, the Inhibition was found to be 19%.

`CCCC(=O)c1cnc2cc(O)ccc2c1Nc1ccccc1C` showed an Inhibition of 93%.

In the case of `O=C(NC1CC1)c1ccc(N2CCCC(COc3ccc4c(c3)CCCC4)C2)nc1` (stereo not given), the Inhibition is recorded as 65%.

As for `COc1ccc(C(=O)C2CC2CN(C)CC(O)c2cc(C)c(OC)cc2C)cc1.O=C(O)C(F)(F)F` (stereo not given), the Inhibition is 77%.

The compound `OC(CNCc1ccccc1Oc1ccccc1)c1cccc(C(F)(F)F)c1` (stereo not given) had an Inhibition of 98%.

`Cl.Clc1ccc(-n2cnc3c(Nc4ccc(Oc5ccccc5)cc4)ncnc32)cc1Cl`: the Inhibition is listed as 65%.

`Cl.N#Cc1ccc2c(c1)CCN(CCC1CCC(NC(=O)/C=C/c3ccc4ccccc4c3)CC1)CC2` (stereo not given) had an Inhibition of 12%.

`Cc1nc2c(=O)sc3ccccc3c2n1Cc1ccccc1` yielded an Inhibition of 26%.

Compound `Cc1cccc2nc(-c3cccc(-c4cccc(NC(=O)CC5NC(=O)c6ccccc65)c4)c3)[nH]c12` (stereo not given) displayed an Inhibition of 49%.

`Cc1cc(-c2nc3ccc(CN4CCN(C)CC4)cc3[nH]2)nn1Cc1cc(Cl)ccc1OCc1ccccc1.Cl` gave an Inhibition of 52%.

Compound `Cc1c(CC(=O)N(C)C2CCN(CCCCCNC(=O)/C=C/c3ccc(Cl)c(Cl)c3)CC2)sc2ccc(Cl)cc12` yielded an Inhibition of 9%.

For the compound `COc1cc2c(Nc3ccc(Br)cc3F)ncnc2cc1OCC1CCN(C)CC1.Cl`, the Inhibition came out at 16%.

Regarding `Fc1ccc2c(NN=Cc3ccccc3F)ccnc2c1`, the Inhibition worked out at 99%.

The compound `Cl.O=C(N[C@@H](Cc1ccccc1)[C@H](O)CNC1CCCc2ccccc21)c1cc(C2CCCC2)cc(N2CCCC2=O)c1` (stereo not given in full) came in with an Inhibition of 99%.

`O=C(Nc1ccc(F)cc1)NC1CCN(c2ccnc3ccccc23)C1.O=C(O)C(F)(F)F` (stereo not given) displayed an Inhibition of 2%.

In turn, `CCOc1ccc2c(c1)N(C(=O)C=Cc1ccccc1)C(C)(C)c1ssc(=S)c1-2` yielded an Inhibition of 77%.

The compound `CCOc1ccc(N(CC)S(=O)(=O)c2cc(Br)cc3c2N(C(=O)C2CC2)CC3)cc1` came in with an Inhibition of 97%.

As for `CC(=O)N(C)C1CCN(Cc2ccc(-c3ccc(-c4nc5cc(F)ccc5[nH]4)s3)cc2)C1.O=C(O)C(F)(F)F` (stereo not given), the Inhibition came to 22%.

`O=c1cc(NCCCNCc2ccccc2-c2ccccc2)[nH]c2ccccc12`: the Inhibition amounted to 46%.

Consider `O=C(O)C(F)(F)F.Oc1ccc(CCNc2nc(NCCCOc3cccc(CN4CCCCC4)c3Cl)nc(N3CCNCC3)n2)cc1`, for which the Inhibition was 22%.

`N#Cc1c(N)nc(SCC(=O)Nc2cc(C(F)(F)F)ccc2Cl)c(C#N)c1-c1cccs1`: the Inhibition was found to be 96%.

Turning to `Cl.N#CCc1ccc(Nc2nccc(Nc3ccc(Oc4ccccc4)cc3)n2)cc1`, the Inhibition turned out to be 47%.

For `COc1c(C2CCN(CCCCNC(=O)c3ccc(-c4ccc(Cl)cc4)c(O)c3)CC2)ccc2c1CCCC2`, the Inhibition worked out at 99%.

The compound `Cl.N=C(N)NN=Cc1ccc2c(c1)Cc1ccccc1-2` gave an Inhibition of 81%.

For `CN(C)c1ccc(NC2=NC(N)=NC(C)(C)N2)cc1`, the Inhibition amounted to 5%.

`Cc1cc(-c2ccc(Cl)cc2)c2c(N)c(C(=O)Nc3ccc(F)cc3)sc2n1` gave an Inhibition of 87%.

Compound `CC(C)(C)c1cc(C(=O)N2CCN(c3nccnc3C#N)CC2)n(Cc2ccccc2)n1` yielded an Inhibition of 93%.

`CCNc1cc(C(=O)N[C@@H](Cc2ccccc2)[C@H](O)CN[C@H]2CCc3ccccc32)cc(N2CCCC2=O)c1`: the Inhibition came to 99%.

Compound `COc1cc2ccccc2cc1CCNCCCCNCCc1cc2ccccc2cc1OC.CS(=O)(=O)O` yielded an Inhibition of 38%.

Compound `Cc1noc(C)c1-c1cccc(CNCc2cccc(-c3cccc(-c4nc5cc(C(F)(F)F)ccc5[nH]4)c3)c2)c1.O=C(O)C(F)(F)F` had an Inhibition of 95%.

Consider `c1ccc(Oc2ccc(Nc3ccnc4cc(-c5csc(CNCCN6CCOCC6)n5)ccc34)cc2)cc1`, for which the Inhibition stood at 99%.

In the case of `Fc1cccc(Nc2nc(NCc3ccc4ccsc4c3)nc(Nc3cccc(F)c3)n2)c1`, the Inhibition is 11%.

The compound `CC(C)CCNC(=N)Nc1ccc(OCCCOc2ccc(NC(=N)NCCC(C)C)cc2)cc1` gave an Inhibition of 95%.

In turn, `O=C(/C=C/c1ccc(Cl)c(Cl)c1)NCCCCCN1CC[C@H](NC(=O)c2sc3ccccc3c2Cl)C1` came in with an Inhibition of 3%.

For `CO/C(=C\C=C\c1cc2cc(Cl)c(Cl)cc2[nH]1)C(=O)NCCCN1CCN(c2cccc(CCCO)c2)CC1`, the Inhibition turned out to be 36%.

With `O=C(Nc1ccc(Cl)cc1Cl)N[C@H]1CCN(CCCCCNC(=O)C2CC2c2ccc(Cl)c(Cl)c2)C1` (stereo not given in full), the Inhibition was 0%.

Compound `N#CN1CC[C@@H](OC(=O)N[C@@H]2C[C@H]2c2ccccc2)C1` showed an Inhibition of 56%.

As to `CCCCCCN1CCN(Cc2cccc(NC(=O)c3cc4ccccc4o3)c2)CC1.O=C(O)C(F)(F)F`, the Inhibition amounted to 83%.

Compound `COc1cc(NC(=O)/C=C/c2cccc3cc[nH]c23)ccc1OCCN(C(C)C)C(C)C.Cl` yielded an Inhibition of 51%.
